Assay [1] has as its target T1, Aspartate--tRNA(Asp/Asn) ligase (Mycobacterium tuberculosis (strain ATCC 25618 / H37Rv)) (UniProt P9WFW3). Note: in the data most compounds retested in dose-response had high values.
T1 sequence (whole entry): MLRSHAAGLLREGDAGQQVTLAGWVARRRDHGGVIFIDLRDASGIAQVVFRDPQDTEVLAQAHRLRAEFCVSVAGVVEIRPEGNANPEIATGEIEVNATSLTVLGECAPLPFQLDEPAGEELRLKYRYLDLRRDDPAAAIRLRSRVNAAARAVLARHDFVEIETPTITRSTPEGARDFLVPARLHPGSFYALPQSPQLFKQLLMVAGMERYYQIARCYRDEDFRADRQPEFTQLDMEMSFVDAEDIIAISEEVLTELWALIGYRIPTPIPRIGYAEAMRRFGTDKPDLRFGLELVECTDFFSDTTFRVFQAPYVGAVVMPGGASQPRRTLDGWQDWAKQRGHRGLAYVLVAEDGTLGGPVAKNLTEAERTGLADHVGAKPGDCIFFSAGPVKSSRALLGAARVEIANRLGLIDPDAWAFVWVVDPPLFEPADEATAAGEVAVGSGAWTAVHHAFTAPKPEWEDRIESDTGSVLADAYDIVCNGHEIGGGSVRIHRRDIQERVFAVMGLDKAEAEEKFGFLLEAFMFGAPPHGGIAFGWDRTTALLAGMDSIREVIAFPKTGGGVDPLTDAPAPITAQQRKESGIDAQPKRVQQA
Nature of the assay: Assay for Asp RNA synthetase-1 from Mycobacterium tuberculosis. In kind it is functional. Also noted: scale not given: direction of the effect not stated beside the values. To be noted: 30 µM.

For assay [2], the target named is Shiga toxin 2 (Escherichia coli O157:H7) (UniProt P09385+P09386). The experiment in a line: E. coli 0.157:H7 Shiga Toxin SOP - stx2 screening assay. It counts as functional. The arrangement: scale not given: direction of the effect not stated beside the values. To be noted: 30 µM.

`Cc1cnn(CC2CCCCN2C(=O)c2cc(C(N)=O)cs2)c1` (configuration not stated): the Percent Effect in assay [1] was -2.6%; in assay [2] it was 1.14%.

On to `CCc1nc(C2CCCN(C(=O)CN(C)S(C)(=O)=O)C2)no1` (configuration not stated), for which the results for the Percent Effect in assay [1] and in assay [2] were -3.98% and -6.61%, respectively.

With `O=C(Cc1ccccc1F)N1C[C@@H]2COC[C@]2(COc2cccnc2)C1`, the Percent Effect came to 6.28% in assay [1] and 3.35% in assay [2].

`O=S1(=O)CCN(Cc2cccnc2)[C@H]2CCN(c3ncccn3)CC[C@H]21`: the Percent Effect in assay [1] was 1.96%; in assay [2], -36.2%.

For `O=C1COC2(COCCN(Cc3cccnc3)C2)CN1c1ccoc1` (configuration not stated), the figures for the Percent Effect in assay [1] and in assay [2] were 9.69% and -7.3%, respectively.

Take `CCOCCn1c(=O)[nH]c2cc(C(=O)N(C)Cc3nc(C)cs3)ccc21`: the Percent Effect in assay [1] is 1.06%; in assay [2], -4.35%.

On to `O=C(NCc1cc[nH]n1)NCC(O)c1ccc(F)cc1F` (configuration not stated), for which the values for the Percent Effect in assay [1] and in assay [2] were 4.01% and -25%, respectively.

For `CC(Cn1cccn1)NC(=O)N1CCN(Cc2cccs2)CC1` (configuration not stated), the results for the Percent Effect in assay [1] and in assay [2] were -5.57% and -23.7%, respectively.

For `CC(C(=O)NCc1ccnc(N2CCN(C)CC2)c1)n1cccn1` (configuration not stated), the figures for the Percent Effect in assay [1] and in assay [2] were -3.86% and 6%, respectively.

With `COc1ccccc1CC(=O)N1CCC(NCc2c[nH]nc2C)CC1`, the Percent Effect was 4.54% in assay [1] and 17.4% in assay [2].

In the case of `O=C(c1ccc2c(c1)OCO2)N1CCCC(n2cccn2)C1` (configuration not stated), the Percent Effect in assay [1] was determined as 4.23%; in assay [2], 23.2%.

Turning to `NS(=O)(=O)c1ccc(NC(=O)CSc2ccc3c(c2)CCC3)cc1`, the Percent Effect in assay [1] was 3.87%; in assay [2], -78.8%.

Regarding `CCOc1nnc(CN(C)CC2CCCN2c2cccnn2)s1` (configuration not stated), the Percent Effect was -1.14% in assay [1] and -14.4% in assay [2].

As to `CCCNC(=O)c1cnc(N(C)C)nc1COC`, the Percent Effect in assay [1] was -0.929%; in assay [2], -6.54%.

As for `N#CCCCS(=O)(=O)N1CCCC1CC(=O)c1cccs1` (configuration not stated), the Percent Effect was determined as 0.747% in assay [1] and 12% in assay [2].

In the case of `CCn1c(CN2CCCN(C(=O)OC)CC2)nc2c(F)cccc21`, the Percent Effect is -0.656% in assay [1] and 36.3% in assay [2].

Regarding `COCc1nc(N(C)C)ncc1C(=O)Nc1ccn(C)n1`, the Percent Effect is -1.07% in assay [1] and -19.2% in assay [2].

As to `CN(C)CCO[C@H]1CN(Cc2cccc(C#N)c2)[C@@H]2COC[C@H]12`, the Percent Effect is 1.95% in assay [1] and -21.2% in assay [2].

Take `O=C(CCCOc1ccccc1Cl)N1CCCC(n2cncn2)C1` (configuration not stated): the Percent Effect was -3.9% in assay [1] and 19.3% in assay [2].

Regarding `Cn1cnc2c1C(COCC1CCOCC1)CN(C(=O)c1ccoc1)C2` (configuration not stated), the results for the Percent Effect in assay [1] and in assay [2] were 2.22% and -11.7%, respectively.

Consider `CCc1nc(C2CCCN(C(=O)c3cnn(CC)c3)C2)no1` (configuration not stated), for which the Percent Effect stood at 2.22% in assay [1] and 3.55% in assay [2].

For `CCc1ncncc1C(=O)N1CCCN(Cc2ccc(C)cc2)CC1`, the Percent Effect was 7.33% in assay [1] and 16.1% in assay [2].

Regarding `NS(=O)(=O)CCNC(=O)c1nnn(-c2ccc(F)cc2)c1C1CC1`, the Percent Effect was -3.36% in assay [1] and -8.62% in assay [2].

As for `CCN(Cc1nc2c(cnn2C)c(=O)[nH]1)c1cccc(F)c1`, the results for the Percent Effect in assay [1] and in assay [2] were 1.24% and -7.65%, respectively.

Take `CCN1CC2(CC1=O)CN(Cc1cnn(C)c1)CCN(C(C)=O)C2` (configuration not stated): the Percent Effect in assay [1] is 1.68%; in assay [2], -2.37%.

For `CCc1nc2n(n1)CC(NCc1ncc(-c3ccccc3)o1)CC2` (configuration not stated), the figures for the Percent Effect in assay [1] and in assay [2] were 0.562% and 9.14%, respectively.

Turning to `Cn1cc(N2CC3(CCN(CC4CCOCC4)CC3)OCC2=O)cn1`, the Percent Effect is -2.85% in assay [1] and -32.8% in assay [2].

As to `N#Cc1ccccc1OCCN1CCC(N2CCNC2=O)CC1`, the Percent Effect in assay [1] was -0.816%; in assay [2] it was -50.9%.

On to `COc1cccc(-n2nnc(C(=O)N3CCCC3)c2C)c1`, for which the Percent Effect is -2.63% in assay [1] and 5.03% in assay [2].

For `CC(C)N(Cc1nc2c(cnn2C)c(=O)[nH]1)c1ccccc1`, the Percent Effect in assay [1] was -2.77%; in assay [2], 3.48%.

As to `Cc1noc(C)c1CNc1cc(N2CCCC2CO)ncn1` (configuration not stated), the Percent Effect in assay [1] is -7.32%; in assay [2], -11.6%.

`Cc1cc(C)n(CC2CCCN2CCCS(=O)(=O)N(C)C)n1` (configuration not stated): the results for the Percent Effect in assay [1] and in assay [2] were 2.38% and 0.632%, respectively.

As to `Fc1ccc(CN2CCC(c3n[nH]c4nccnc34)CC2)cc1F`, the figures for the Percent Effect in assay [1] and in assay [2] were 0.372% and -8.59%, respectively.

For `Cc1cc(C)n(CC2CCCN2C(=O)c2ccc3[nH]nnc3c2)n1` (configuration not stated), the Percent Effect in assay [1] is 3.71%; in assay [2], -26.6%.

`CC(=O)Nc1nc(C2CCN(C(C)=O)CC2)cs1`: the Percent Effect in assay [1] is -1.69%; in assay [2] it was -0.268%.

For the compound `COCCCN1CCCN(C(C)C(=O)Nc2cccc(I)c2)CC1` (configuration not stated), the figures for the Percent Effect in assay [1] and in assay [2] were 0.0704% and -31.1%, respectively.

Take `O=C1C(NS(=O)(=O)c2cc(F)cc(F)c2)CCN1Cc1ccccc1` (configuration not stated): the values for the Percent Effect in assay [1] and in assay [2] were -5.71% and 3.9%, respectively.

With `Cc1cnn(CC(C)NCc2ccc(OCc3ccncc3)cc2)c1` (configuration not stated), the results for the Percent Effect in assay [1] and in assay [2] were -0.0437% and -25.9%, respectively.

With `Cc1cc(S(=O)(=O)Nc2cccc(-n3cccc3)c2)sc1C(=O)O`, the Percent Effect in assay [1] came out at 7.63%; in assay [2] it was 11%.

As to `O=S(=O)(CCNC1CCc2ncnn2C1)c1ccccc1` (configuration not stated), the Percent Effect is 1.06% in assay [1] and -24.1% in assay [2].

For the compound `Cc1noc(CN2CCN(Cc3cccs3)CC2)n1`, the Percent Effect in assay [1] is -1.85%; in assay [2], 1.32%.

On to `CCc1nnc2n1CCN(Cc1csc(-c3ccsc3)n1)C2`, for which the Percent Effect was 1.89% in assay [1] and -7.29% in assay [2].

With `O=C(CCc1ccccc1F)NS(=O)(=O)c1ccc2c(c1)OCCCO2`, the Percent Effect was 2.29% in assay [1] and -13.9% in assay [2].

On to `Cc1nc(NCc2cccnc2)c2c(n1)c(C)nn2C`, for which the Percent Effect is 10.4% in assay [1] and -31.1% in assay [2].

`CS(=O)(=O)NCC1CCCN(C(=O)c2cc3ccccc3o2)C1` (configuration not stated): the Percent Effect was 3.19% in assay [1] and -22% in assay [2].

Regarding `CCc1nc(CC(=O)N2CCN(c3cnccn3)CC2)cs1`, the results for the Percent Effect in assay [1] and in assay [2] were -3.74% and -11.5%, respectively.

Regarding `COc1ccc(CN2CCN(C(C)=O)CC3(CC(=O)N(C)C3)C2)cc1` (configuration not stated), the Percent Effect in assay [1] was 1.68%; in assay [2], -5.8%.

As for `CCCc1noc(CCC(=O)N2CCCC2c2ccsc2)n1` (configuration not stated), the figures for the Percent Effect in assay [1] and in assay [2] were -1.06% and 8.4%, respectively.

Turning to `COCCNC(=O)NCCc1ccn(-c2ccccc2)n1`, the Percent Effect in assay [1] is -4.41%; in assay [2] it was 3.32%.

For the compound `Cc1ccc2oc(C(=O)N3CCc4nnc(N(C)C)cc4C3)cc2n1`, the Percent Effect in assay [1] was 1.25%; in assay [2] it was -14.3%.

On to `Cc1cccc(-c2noc(CN3CCCC3Cn3cccn3)n2)c1` (configuration not stated), for which the Percent Effect in assay [1] was -8.22%; in assay [2], 28.6%.

These data come from ChEMBL document CHEMBL3988442, “University of Dundee, Small-Polar-MMV Screening Library” (2021).
